Experimental findings from PubChem BioAssay AID504834 (National Center for Advancing Translational Sciences (NCATS), 2011) are described below.

Where “and” joins values, the source holds several entries; their conditions need not be identical. Equal entries are not always repeated. The campaign covered roughly 320,000 compounds. About 22,000 (6.9%) were called active. Roughly 27% stayed inconclusive and do not appear here. The sample holds actives, similar compounds and a random draw of the others, so the mix is not that of the screen. Calls come from the whole dose curve; as a rule, active = well fitted inhibition curve with a large enough effect; inconclusive = small, poorly fitted or top-dose-only effect, or another doubt; inactive = no such curve, though single readings can be large or run the other way. Some compounds were tested as several samples or in several runs, with calls that do not always agree.
% is set by controls: 0 for no effect and ±100 for the full control effect; potency is the fitted concentration of half-maximal effect.

A short description of this experiment: Primary qHTS for delayed death inhibitors of the malarial parasite plastid, 96 hour incubation. The note with it: P. falciparum luciferase reporter growth; series mostly up to 28.7 µM; activity change, negative = inhibition: at the top concentration. Summed up:
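Plates of compound plus infected erythrocytes (2% hematocrit, 0.05% parasitemia final) incubate 96 hours, 37 C, 5% CO2. Detection reagent added; reduced luminescence from the parasites' luciferase reporter flags inhibition.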
As for `CCn1cnc2scc(-c3ccc(C)c(C)c3)c2c1=O`, the “activity change, negative = inhibition” value is 42% (inactive).

Consider `CC(NC(=O)CCCC1CCCCC1)c1ccc(S(N)(=O)=O)cc1` (configuration not stated), for which the “activity change, negative = inhibition” value is -2.5% (inactive).

Take `c1cc(-c2nn[nH]n2)ccc1CN1CCCCC1`: the “activity change, negative = inhibition” value was 14% (inactive).

For the compound `Cc1cc(=O)oc2c1ccc1ccccc12`, the “activity change, negative = inhibition” value is 5.33% (inactive).

In the case of `COc1ccc(C(=O)NC(C)CCc2ccccc2)c(OC)c1` (configuration not stated), the “activity change, negative = inhibition” value is -22.5% (inactive).

With `O=C(COC(=O)c1cc(S(=O)(=O)N2CCOCC2)ccc1Cl)NCCc1ccccc1`, the “activity change, negative = inhibition” value was 9.09% (inactive).

As for `Cc1ccc(S(=O)(=O)N(C)C)cc1NC(=O)c1ccc(-n2cncn2)c([N+](=O)[O-])c1`, the “activity change, negative = inhibition” value is -7.86% (inactive).

With `Cc1ccc(S(=O)(=O)N(CC(=O)NCCSC2CCCCC2)c2ccccc2F)cc1`, the Potency was 1.65 µM (active).

For the compound `O=C(NN1C(=O)C2CCCCC2C1=O)c1ccco1` (configuration not stated), the “activity change, negative = inhibition” value is 83.6% (inactive).

Regarding `CCNC(=S)N1CCN(C(=O)c2ccco2)CC1`, the “activity change, negative = inhibition” value was 46.8% (inactive).

In the case of `Cc1ccc(SCC(=O)Nc2ncc(C)s2)cc1`, the “activity change, negative = inhibition” value was 3.99% (inactive).

For `CCOC(=O)CC1COCCN1C(=O)c1cc(COc2ccc(F)c(F)c2)on1` (configuration not stated), the “activity change, negative = inhibition” value is 16.8% (inactive).

With `CC(C)(C)C(=O)Nc1ccc(-c2cn3cccnc3n2)cc1`, the “activity change, negative = inhibition” value is 19% (inactive).

As to `O=C(O)/C=C/c1cn(Cc2ccccc2)nc1-c1cccs1`, the “activity change, negative = inhibition” value is 2.18% (inactive).

`CCCCC(NS(=O)(=O)c1ccc(C)cc1)C(=O)Oc1ccc2c3c(c(=O)oc2c1)CCC3` (configuration not stated): the “activity change, negative = inhibition” value is 19.9% (inactive).

As for `O=C(Nc1ccc(S(=O)(=O)N2CCCC2)cc1Cl)C1=COCCO1`, the “activity change, negative = inhibition” value is 21.5% (inactive).

With `Cn1c(CCc2ccccc2)nnc1SCC(N)=O`, the “activity change, negative = inhibition” value is 0.25% (inactive).

`CC1COc2ccccc2N1C(=O)c1ccc(F)cc1` (configuration not stated): the “activity change, negative = inhibition” value was 3.37% (inactive).

In the case of `COc1ccc(C2CC(c3cccs3)=NN2C(=O)CCC(=O)O)cc1OC` (configuration not stated), the Potency was 2.62 µM (active).

For `O=C(Nn1cnc2ccccc2c1=O)c1ccccc1`, the “activity change, negative = inhibition” value was 12.2% (inactive).

As for `CC1(C)CC(=O)CC2(C1)NCC(c1ccccc1Cl)c1c2[nH]c2ccccc12` (configuration not stated), the Potency is 9.28 µM (active).

`CCCOC(=O)CC1C(=O)NCCN1Cc1ccc(F)cc1` (configuration not stated): the “activity change, negative = inhibition” value is 16.3% (inactive).

For `Cc1ccnc(NS(=O)(=O)c2ccc(NC(=O)c3ccc(S(=O)(=O)N4CCOCC4)cc3)cc2)n1`, the “activity change, negative = inhibition” value was -31.3% (inactive).

As to `CC(C)(CNC(=O)Cc1ccc(Cl)cc1Cl)N1CCOCC1`, the “activity change, negative = inhibition” value is 4.76% (inactive).

Turning to `Cc1cccc(NC(=O)Nc2ccc3c(c2)OCO3)n1`, the “activity change, negative = inhibition” value is 128% (inactive).

Turning to `COc1cccc(/C=N/Nc2ccc(Cl)nn2)c1`, the “activity change, negative = inhibition” value is 19.8% (inactive).

`COC(=O)CN1C(=O)[C@H]2[C@@H](/C=C/c3ccccc3)N3C(=O)CN(CC4CC4)C(=O)[C@@]3(Cc3ccccc3)[C@H]2C1=O`: the “activity change, negative = inhibition” value is 25.2% (inactive).

As for `Cc1ccc(C(=O)NCC(=O)O)cc1S(=O)(=O)N1CCCCC1`, the “activity change, negative = inhibition” value is -3.2% (inactive).

As for `COc1ccc(NC(=O)C2CCC(CNc3c(N4CCCCC4)c(=O)c3=O)CC2)c(OC)c1` (configuration not stated), the “activity change, negative = inhibition” value is -15.3% (inactive).

Consider `COc1ccc(-n2nc(C(=O)NCC(=O)N3CCCCCC3)c3ccccc3c2=O)cc1Cl`, for which the Potency is 2.33 µM (active).

Consider `O=S(=O)(c1ccccc1)c1nc(-c2ccccc2)oc1NCCCN1CCOCC1`, for which the “activity change, negative = inhibition” value was -3.97% (inactive).

On to `CCc1c(C)nc2cc(C)[nH]n2c1=O`, for which the Potency is 3.7 µM (active).

In the case of `COc1cc(OC)nc(S(C)(=O)=O)n1`, the Potency is 11.7 µM (active).

In the case of `Cc1sc2nc(SCCO)n(-c3ccccc3)c(=O)c2c1C`, the Potency is 10.4 µM (active).

With `COc1ccc(NC(=O)CN(C)CC(=O)Nc2cccc(C(F)(F)F)c2)cc1`, the “activity change, negative = inhibition” value was -20.6% (inactive).

As to `COc1ccccc1CCC(=O)NNC(=O)c1ccncc1`, the “activity change, negative = inhibition” value is -3.56% (inactive).

Turning to `CC(CCc1ccc(O)cc1)NCc1ccc(Cl)cc1Cl` (configuration not stated), the “activity change, negative = inhibition” value was 22.2% (inactive).

In the case of `CC(C)(C)c1ccc(OC2=CS(=O)(=O)c3ccccc32)cc1`, the Potency is 9.28 µM (active).

Turning to `O=C(NCCN1CCN(C(=O)c2cccc([N+](=O)[O-])c2)CC1)C(=O)NCc1ccc(Cl)cc1`, the “activity change, negative = inhibition” value is -0.891% (inactive).

For the compound `COc1ccccc1N1CCN(CC(=O)Nc2ccnn2C2CCCC2)CC1`, the “activity change, negative = inhibition” value is -16.9% (inactive).

Turning to `Cc1onc(-c2ccc(Cl)cc2)c1-c1ccnn1S(=O)(=O)c1ccc(Cl)cc1`, the Potency is 1.17 µM (active).

For the compound `O=C1/C(=C/c2ccc(F)cc2)SC(=S)N1CCCC(=O)N1CCCCC1CCO` (configuration not stated), the Potency was 6.57 µM (active).

Consider `CC(C)CN(C(=O)CSc1nncn1C)C1CCS(=O)(=O)C1` (configuration not stated), for which the “activity change, negative = inhibition” value is 45.5% (inactive).

Consider `CCOc1cccc(-c2nn3c(-c4ccccn4)nnc3s2)c1`, for which the Potency was 8.28 µM (active).

On to `O=C(CN1CCCCCC1)Nc1ccc(S(=O)(=O)N2CCCCC2)cc1`, for which the “activity change, negative = inhibition” value is 4.97% (inactive).

Turning to `O=C1CCN(CCc2ccccc2)CCN1CCOc1ccccc1`, the “activity change, negative = inhibition” value is 9.44% (inactive).

As for `COc1ccc(Sc2nc(-c3ccccc3)ncc2OC)cc1`, the “activity change, negative = inhibition” value is 15.8% (inactive).

Turning to `COC(=O)c1cc(N2CCNCC2)nc2ccccc12`, the “activity change, negative = inhibition” value was 16.4% (inactive).

As to `O=C(NCCCN1CCOCC1)c1ccccc1NS(=O)(=O)c1ccc(F)cc1`, the “activity change, negative = inhibition” value is 26.6% (inactive).

With `C/C(=N\NC(=O)c1ccoc1C)c1ccccc1O`, the “activity change, negative = inhibition” value is 163% (inactive).

As for `O=C(CSc1nnc(SCc2ccc(F)cc2)s1)Nc1ccc(C(=O)O)cc1`, the “activity change, negative = inhibition” value is 175% (inactive).

In the case of `c1nnc2c3c4c(sc3ncn12)CCC4`, the “activity change, negative = inhibition” value is -4.03% (inactive).

`COCCCC1CCN(C(=O)C2CCC(=O)N(C3CCCCCC3)C2)CC1` (configuration not stated): the “activity change, negative = inhibition” value was 24.7% (inactive).

In the case of `CCCC(=O)Nc1ccc2c(c1)nc(CCNC(=O)c1ccco1)n2C`, the “activity change, negative = inhibition” value is 0% (inactive).

As to `CCc1cc(=O)oc2c(C)c(OCC(=O)N3CC[C@@]4(O)CCCC[C@H]4C3)ccc12`, the “activity change, negative = inhibition” value was -25.6% (inactive).

Consider `CC(C(=O)NCCc1ccc(S(N)(=O)=O)cc1)N1C(=O)CC(C)(C)Sc2ccccc21` (configuration not stated), for which the “activity change, negative = inhibition” value was 8.48% (inactive).

Regarding `CN=C(NC#N)NCCSCc1nc[nH]c1C`, the Potency entry was “inactive and 13.5 µM (active)”.

Take `O=C(NCc1ccccc1)C1=C[C@@H](c2ccc(C(F)(F)F)cc2)C[C@@H](OCc2ccc(CO)cc2)O1`: the Potency was 4.65 µM (active).

`CCCN1C2CCCC1CC(NC(=O)c1cccc(OC)c1)C2` (configuration not stated): the “activity change, negative = inhibition” value was 1.92% (inactive).

For the compound `CC(=O)c1c(C)[nH]c(=S)c(C#N)c1-c1ccc(F)cc1`, the “activity change, negative = inhibition” value was 24.5% (inactive).

As to `O=C(Nc1cc(S(=O)(=O)N2CCOCC2)ccc1OCC(F)(F)F)c1ccc(N2CCCC2=O)cc1`, the “activity change, negative = inhibition” value is -11% (inactive).

On to `CCC(=O)Nc1ccc(C(=O)Nc2ccc3c(c2)C(=O)N(CC2CCCO2)C3=O)cc1` (configuration not stated), for which the “activity change, negative = inhibition” value was 11% (inactive).

With `O=C(COC(=O)Cn1[nH]c(=O)c2ccccc2c1=O)Nc1ncc(Cl)cc1Cl`, the “activity change, negative = inhibition” value was 25.8% (inactive).

For the compound `Nc1cccc(-c2cc(-c3ccccc3)nc(-c3cccc(N)c3)n2)c1`, the Potency is 10.4 µM (active).

For the compound `OC(COc1ccc(Br)cc1)CN1CCCC1` (configuration not stated), the “activity change, negative = inhibition” value is 8.39% (inactive).

Turning to `O=C(C[n+]1ccccc1)N/N=C/c1ccc(O)cc1`, the “activity change, negative = inhibition” value was 27.5% (inactive).

Regarding `O=C(CSc1cccc[n+]1[O-])c1ccc(-c2ccccc2)cc1`, the Potency was 8.28 µM (active).
